# PubChem BioAssay AID720647 (Broad Institute, 2013)
# Hit rate of the full screen: of about 380,000 compounds, about 1,300 (0.34%) were called active. The entries come from a sample that favours actives as a whole. Values without a mark were called inactive.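 How the source made its calls: active means drop in luminescence signal, shown as inhibition above about 50% in the replicate tests (limit read from the data, passing the limit was not always enough); inconclusive means probably only some replicates passing the limit; inactive means the rest.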
# Test system: Drosophila bursicon receptor LGR2 (rickets)
# Assay: inhibitors of bursicon-induced LGR2 CRE-luciferase signal, primary screen, cell-based, HEK293, CRE-luciferase reporter, bursicon stimulation (AID 720647);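 further: agonist challenge used bursicon conditioned medium at about half maximal strength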
# Settings: bursicon-stimulated, 4 h, at 9.99 µM, hits give high values
row,Structure (SMILES),inhibition
1,Cc1cc(C(=O)COC(=O)C2CC2)c(C)n1-c1ccc(F)cc1,81.6% (active)
2,COC(=O)N(C)C[C@H]1OCc2ccccc2-c2ccccc2C(=O)N([C@@H](C)CO)C[C@H]1C,2.52%
3,CCN1[C@@H]2Cn3c(ccc(-c4cccc(OC)c4)c3=O)[C@H]1[C@@H](C(=O)N(C)C)[C@@H]2CO,-2.29%
4,CCOC(=O)C1=C(c2ccccc2)NC(=O)NC1c1cc(OC)c(OC)cc1OC (stereo not drawn),8.83%
5,Cn1cnc(C(F)(F)F)c1-c1ccc([N+](=O)[O-])cc1,-7.43%
6,C=CCn1c(C)cc(C2=NNC(=NCC)SC2)c1C,84.5% (active)
7,O=C(Cc1cccnc1)N1CC(=O)N2[C@H](CO)[C@H](c3ccc(C#CC4CCCC4)cc3)[C@@H]2C1,-25.4%
8,C[C@H](CO)N1C[C@H](C)[C@@H](CN(C)Cc2ccccc2)OCCCC[C@H](C)Oc2ccc(NC(=O)Cc3ccccc3)cc2C1=O,3.25%
9,CCc1ccc2oc(-c3ccc(N)cc3)nc2c1,75.2% (active)
10,COc1ccc(S(=O)(=O)N(C)C[C@@H]2OCCCC[C@@H](C)Oc3ccc(N(C)C)cc3C(=O)N([C@@H](C)CO)C[C@@H]2C)cc1,-3.31%
11,O=C(C[C@H]1CC[C@H]2[C@@H](COC[C@@H](O)CN2Cc2ccccc2)O1)N[C@@H]1CCN(Cc2ccccc2)C1,1.95%
12,COc1ccc2c3c([nH]c2c1)[C@H](CO)N(Cc1cccc(F)c1)CC31CCN(CC2CC2)CC1,16%
13,Cc1noc(C)c1NC(=O)N(C)C[C@H]1Oc2ccc(NS(=O)(=O)c3ccc(F)cc3)cc2C(=O)N([C@@H](C)CO)C[C@H]1C,-0.097%
14,COc1cccc(-c2ccc3c(c2)O[C@H](CN(C)C(=O)C2CCOCC2)[C@H](C)CN([C@H](C)CO)S3(=O)=O)c1,-17.4%
15,CC(C)NC(=O)N(C)C[C@H]1OCCCC[C@H](C)Oc2ccc(NC(=O)CCC(F)(F)F)cc2C(=O)N([C@H](C)CO)C[C@H]1C,1.7%
16,O=C(CSc1ccccc1F)NC1CCS(=O)(=O)C1 (stereo not drawn),23.4%
17,C[C@@H]1CN([C@H](C)CO)C(=O)Cc2cc(NS(C)(=O)=O)ccc2O[C@@H]1CN(C)C(=O)Nc1ccc2c(c1)OCO2,-12.8%
18,O=C(CCCc1ccccc1)NCc1ccccc1,-36.7%
19,O=C(Nc1ccccc1Cl)/C(Cl)=C(\Cl)S(=O)c1ccccc1 (stereo not drawn),98.9% (active)
20,COc1ccc(-c2ccc(C3[C@@H]4CN(S(=O)(=O)c5cn(C)cn5)C[C@H]3N4)cc2)cc1 (stereo partly drawn),-3.69%
21,N#C[C@@H]1N[C@H](CO)[C@@H]1c1ccc(/C=C/c2ccccc2)cc1,-52.3%
22,COc1ccc2c3c(n(C)c2c1)[C@@H](CO)N(CC1CC1)CC31CN(C(=O)Nc2c(C)noc2C)C1,-9.38%
23,CCOc1ccc(N/C=C/C(=O)c2ccccc2)cc1,70.1% (active)
24,COCCNC(=O)C[C@H]1CC[C@H]2[C@H](COc3ccc(NC(=O)C4CCOCC4)cc3C(=O)N2C)O1,-14%

row,Structure (SMILES),inhibition
1,O=C(C[C@H]1C=C[C@@H](NC(=O)Nc2cc(F)ccc2F)[C@H](CO)O1)NCCCN1CCOCC1,-7.04%
2,Cc1cc(C(=O)COc2ccccc2Cl)c(C)n1C1CC1,-70%
3,O=C(Nc1ccccc1)N1CCCCN2[C@H](CO)[C@@H](c3ccc(-c4ccccc4F)cc3)[C@H]2C1,17.4%
4,CCOc1cc(C(=O)OCC(=O)Nc2cccc(C)c2)ccc1OCC(=O)N1CCOCC1,16.2%
5,COc1ccc2c3c(n(C)c2c1)[C@@H](CO)N(C(=O)Nc1ccc(F)cc1)CC31CN(C(=O)NC(C)C)C1,-1.12%
6,NCCCCCC(=O)N/N=C/c1ccc2nccnc2c1,-0.608%
7,O=C(NCCc1ccc(C(F)(F)F)cc1)c1ccc2c(c1)OCO2,-2.8%
8,COc1ccc2c3c([nH]c2c1)[C@@H](CO)N(C(=O)Nc1ccc(F)cc1)CC31CN(S(C)(=O)=O)C1,-10.4%
9,COc1cccc(CNCc2ccc3c(c2)OCO3)c1,-10.4%
10,O=C(COC(=O)c1ccccc1)c1ccc2c(c1)OCCO2,66.7% (active)
11,COc1cccc(/C=C/c2ccc3ccccc3n2)c1OC(C)=O,84.6% (active)
12,CCCCCCCCn1c2c(c(=N)c3c1CCC3)CCCC2,52.6% (active)
13,CCS(=O)(=O)N1CC2(CN(Cc3ccccc3)[C@@H](CO)c3c2c2ccc(OC)cc2n3C)C1,-9.3%
14,CCCNC(=O)C[C@@H]1CC[C@H]2[C@H](COc3ccc(NC(=O)c4ccc(Cl)cc4)cc3C(=O)N2C)O1,-13.7%
15,COc1ccc2c3c(n(C)c2c1)[C@@H](CO)N(C(=O)c1ccccn1)CC31CN(C)C1,2.95%
16,C[C@H]1CCCCO[C@H](CN(C)C(=O)Nc2ccccc2)[C@@H](C)CN([C@@H](C)CO)C(=O)c2cc(NC(=O)CCC(F)(F)F)ccc2O1,8.75%
17,COc1ccc(NC(=O)Nc2ccc3c(c2)[C@@H]2C[C@@H](CC(=O)NCc4ccncc4)O[C@@H](CO)[C@@H]2O3)cc1,6.93%
18,N#CCCN(C(=O)COC(=O)c1ccc2c(c1)OCCO2)c1ccccc1,4.75%
19,COc1cccc(C2SCC(=O)N2c2cccc(C)c2)c1OC (stereo not drawn),7.83%
20,COc1ccccc1-c1cn(CC[C@@H]2CC[C@H](NC(=O)c3ccccc3F)[C@H](CO)O2)nn1,0.819%
21,O=[N+]([O-])c1ccc(NS(=O)(=O)c2ccccc2)c(Cl)c1,-13%
22,CCCNC(=O)[C@H]1[C@H](CO)[C@H]2Cn3c(ccc(-c4cccc(F)c4)c3=O)[C@@H]1N2C(=O)CC,4.62%
23,O=S(=O)(Cc1noc(-c2ccc(OC(F)(F)F)cc2)n1)c1ccc(F)cc1,-18.2%
24,CNC[C@@H]1Oc2ccc(NC(=O)Nc3ccc4c(c3)OCO4)cc2C(=O)N([C@H](C)CO)C[C@@H]1C,-5.83%
